GBA enhancer – enhancers of human beta-glucosidase activity in Gaucher fibroblasts; L444P Gaucher fibroblasts, 4-MU-glucoside fluorescence, 3 days; activation, % at 10 µM; 30,000 compounds, 0.44% hits; in the data active means activation above about 65%
Target sequence (P04062 whole entry L483P): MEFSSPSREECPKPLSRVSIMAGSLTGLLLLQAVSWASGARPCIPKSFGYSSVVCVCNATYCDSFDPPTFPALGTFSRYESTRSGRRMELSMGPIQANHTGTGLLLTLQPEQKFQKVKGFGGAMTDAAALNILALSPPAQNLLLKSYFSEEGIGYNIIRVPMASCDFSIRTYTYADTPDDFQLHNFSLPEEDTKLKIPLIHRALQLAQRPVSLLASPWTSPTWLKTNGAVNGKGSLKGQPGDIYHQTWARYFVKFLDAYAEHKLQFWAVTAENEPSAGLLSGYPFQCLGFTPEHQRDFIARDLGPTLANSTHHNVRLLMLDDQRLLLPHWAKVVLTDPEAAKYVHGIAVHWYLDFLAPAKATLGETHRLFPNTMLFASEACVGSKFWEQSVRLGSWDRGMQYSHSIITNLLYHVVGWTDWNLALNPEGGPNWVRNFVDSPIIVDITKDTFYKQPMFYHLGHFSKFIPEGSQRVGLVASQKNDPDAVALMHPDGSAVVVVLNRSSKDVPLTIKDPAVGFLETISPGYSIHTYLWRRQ
A number is an active result; – = inactive. The sample as a whole holds a higher share of hits than the screen did.

SMILES | GBA enhancer
COC(=O)c1ccccc1NC(=O)CN(C)S(=O)(=O)c1cc(C)ccc1OC | –
O=C(CN(C1CCCCC1)S(=O)(=O)c1ccc(Cl)cc1)NCc1ccncc1 | –
CC(C)n1nnnc1SCC(=O)Nc1ccccc1N1CCOCC1 | –
Cn1c(Cc2ccccc2)nnc1SCC(=O)NC1CCCCC1 | –
C=CCn1c(-c2cc(OC)c(OC)c(OC)c2)n[nH]c1=S | –
CCOCCCn1c(=N)c(C(=O)NCCN2CCOCC2)cc2c(=O)n3cccc(C)c3nc21 | 75
C/C=C/CSc1nc2c(c(=O)[nH]c(=O)n2C)n1C(C)C | –
COc1ccc(N2CCN(CCNC(=O)c3cccn4c(=O)c5ccc(Cl)cc5nc34)CC2)cc1 | –
Cc1c(C)[n+](=O)c2c(n1[O-])CCCCC2 | –
CN(C)C(C(=O)NC1CCCCC1)c1ccc(Cl)cc1 (configuration not stated) | –
COCCCN1C(=O)C(=O)/C(=C(/O)c2ccc(C)cc2)C1c1ccccc1 (configuration not stated) | –
COc1ccccc1N1CCN(C(c2ccc(Cl)cc2)c2nnnn2C(C)(C)C)CC1 (configuration not stated) | –
CCCCSC1=C(C#N)C(c2ccccc2C)C(C(=O)OCC)C(=O)N1 (configuration not stated) | –
COCc1nnc(NC(=O)c2ccc(S(=O)(=O)N(C)C3CCCCC3)cc2)o1 | 79
O=S(=O)(c1cc(F)cc(F)c1)N1CCN(c2ncccn2)CC1 | –
O=C(CCCc1cccs1)N1CCN(S(=O)(=O)c2ccccc2Br)CC1 | –
O=C(NCCCn1ccnc1)Nc1ccc(Cl)c(Cl)c1 | –
COc1ccccc1-c1ccc(=O)n(CC(=O)NC(C)(C)C)n1 | –
Cc1cc2c(C)cc(=O)oc2c2c1NCCC2 | 76
COc1cccc(-c2nc(CS(=O)(=O)CC(=O)NCCCN3CCc4ccccc4C3)c(C)o2)c1 | –
O=C(NCCCn1ccnc1)Nc1ccc(Cl)cc1 | 122
CCCCNC(=O)C1CCCN1C(=O)Nc1cccc(OC)c1 (configuration not stated) | 73
CCN(CC)S(=O)(=O)c1cccc(-c2nnc(SCc3nnc(-c4cccs4)o3)n2N)c1 | –
COc1ccc(S(=O)(=O)N(CC(=O)NCC2CCCO2)c2ccccc2)cc1OC (configuration not stated) | 75
O=C(COC(=O)c1ccccc1F)c1ccc(-n2nncc2-c2ccco2)cc1 | –
SMILES | GBA enhancer
O=S(=O)(NCc1csc(-c2cccnc2)n1)c1ccc2c(c1)OCCO2 | 109
COCc1nnc(NC(=O)c2ccc(S(=O)(=O)N3CCCCCC3)cc2)o1 | –
FC(F)(F)c1ccc(N2CCOCC2)c(Nc2nc3ccccc3n3cnnc23)c1 | 75
CCCN(CCC)S(=O)(=O)c1ccc(C(=O)Nc2nnc(CSC)o2)cc1 | –
CCN1CCN(C(c2ccc(OC)c(OC)c2)c2nnnn2C(C)(C)C)CC1 (configuration not stated) | 140
O=S(=O)(NCCc1csc(-c2ccccc2)n1)c1ccc2c(c1)OCCO2 | –
COc1ccc(C(CC(=O)O)NC(=O)c2cccs2)cc1 (configuration not stated) | –
Cc1c(Cl)cccc1N(CC(=O)N1CCCCCC1)S(C)(=O)=O | –
O=c1c2cc3c(cc2[nH]c(=S)n1Cc1ccco1)OCO3 | –
Cn1c(Cc2ccccc2)nnc1SCC(=O)Nc1ccccc1N1CCOCC1 | 96
COCCn1cnnc1SCC(=O)Nc1ccccc1C(=O)Nc1ccc2c(c1)OCO2 | –
O=C(CNS(=O)(=O)c1ccc(Br)s1)NCC1COc2ccccc2O1 (configuration not stated) | –
CC(CCc1ccccc1)NC(=O)C1CCN(S(=O)(=O)c2cnc[nH]2)CC1 (configuration not stated) | –
O=C(O)c1ccc2c(c1)CC(c1ccccc1)OC2=O (configuration not stated) | –
CC(C)c1ccc(-c2nnn(Cc3nc4ccccc4s3)n2)cc1 | –
CCOC(=O)C1=C(C)OC(N)=C(C#N)C1c1c(C)nn(-c2ccccc2)c1Cl (configuration not stated) | –
CCc1ccc(CNC(=O)CN2C(=O)COc3ccccc32)cc1 | –
O=C1Nc2ccccc2C(O)(C(=O)NCc2ccco2)N1c1ccc(Cl)cc1 (configuration not stated) | –
COc1ccc(S(=O)(=O)N(Cc2ccccc2)Cc2nc(-c3ccccc3)no2)cc1 | –
CC1Cc2cc(/C(O)=C3/C(=O)C(=O)N(CCCN(C)C)C3c3ccncc3)ccc2O1 (configuration not stated) | –
O=C(CSc1nnc2sc3ccccc3n12)c1ccco1 | –
C=CCOc1c(Br)cc(CNn2nnnc2N)cc1OC | –
CC1(C)CC(=O)C2=C(C1)OC(N)=C(C#N)C21CCN(Cc2ccccc2)CC1 | –
COc1cccc2c1OC1(C)CC2/C(=C(\C)O)C(=O)N1 (configuration not stated) | –
Cc1ccc(C)c(S(=O)(=O)C(C#N)c2nc3ccccc3nc2N2CCCC2)c1 (configuration not stated) | –
SMILES | GBA enhancer
CCOC(=O)N1CCC2(CC1)C(C#N)=C(N)Oc1c2c(C)nn1-c1cccc(Cl)c1 | 74
CCOc1cc2[nH]c(=O)n(CC3CCC(C(=O)NC(C)CC)CC3)c(=O)c2cc1OCC (configuration not stated) | –
COc1ccc(C2(O)CCN(CCCCOc3ccccc3)CC2)cc1 | –
COc1ccccc1CC(=O)NCC1CCCO1 (configuration not stated) | –
CCOCCCn1c(=N)c(C(=O)NCc2ccc3c(c2)OCO3)cc2c(=O)n3ccccc3nc21 | –
CCOC(=O)c1ccc2c(c1)nc(SCc1cn3ccsc3n1)n2CC | –
COc1ccc(CNC(=O)C(C#N)c2nc3ccccc3nc2N2CCCC2)cc1 (configuration not stated) | –
CC(=O)Nc1cccc(NC(=O)C2CCCN2C(=O)Nc2cccc(C)c2)c1 (configuration not stated) | –
CCCCCCC(=O)N1CCC(c2nc3c(nnn3Cc3ccccc3Cl)c(=O)[nH]2)CC1 | –
CC(C)n1c(SCC(N)=O)nc2c1c(=O)[nH]c(=O)n2C | –
CCCCN(CCCC)S(=O)(=O)c1ccc(C(=O)Nc2nnc(CSC)o2)cc1 | –
COc1ccc(C(C(=O)NC2CCCCC2)N2CCC3(CC2)OCCO3)cc1 (configuration not stated) | –
C=CCn1sc(=N)c(C#N)c1N | –
Cc1cc(=O)oc2cc3c(cc12)OCCO3 | –
CCCCNS(=O)(=O)c1ccc2nc(SCC(=O)c3ccc(C#N)cc3)[nH]c2c1 | –
Cc1cc(=O)oc2cc3c(cc12)OCCN3 | –
C=CCn1c(-c2ccco2)n[nH]c1=S | –
COc1cc(C)c(S(=O)(=O)n2ccc(C)n2)cc1C | –
CCOC(=O)C1CCCN(C(=O)c2cc3c(=O)n4cccc(C)c4nc3n2C)C1 (configuration not stated) | –
COCCn1c(=N)c(C(=O)NCCc2ccc(OC)cc2)cc2c(=O)n3cccc(C)c3nc21 | –
Cc1ccc(C(C(=O)NC2CCCCC2)N2CCCC2)cc1 (configuration not stated) | 127
CC(C)n1c(=S)[nH]c2c1c(=O)[nH]c(=O)n2C | 136
CCCCN(CC)S(=O)(=O)c1ccc(C(=O)Nc2nnc(CSC)o2)cc1 | 81
